The values that follow come from PubChem BioAssay (EPA / NIEHS).

For orientation: AC50 means the concentration giving half of the maximal activity seen.

Records with an inconclusive call do not appear. Calls of active or inactive are those of the source. Rule for the calls: active = hit-call score of the fitted dose curve at least 0.9, where 1 is the maximum; inconclusive = response in the unintended direction; inactive = score below 0.9.

A short description of this assay: TOX21_p53_BLA_p4_viability: Viability Assessment in the Tox21 HCT-116 p53 Agonism Beta-lactamase Assay, Phase 4 (AID 2283597).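 Note: hits lower the luminescence signal meaning cytotoxicity.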 An excerpt: TOX21_p53_BLA_p4 is a cell-based, single-readout assay that uses HCT116, a human intestinal cell line, […] in a 1536-well plate.TOX21_p53_BLA_p4_viability is an assay readout measuring cellular ATP content and detected with CellTiter-Glo Luciferase-coupled ATP quantitation.TOX21_p53_BLA_p4_viability used a type of viability reporter where loss-of-signal activity can be used to understand changes in the cell viability. Furthermore, this assay endpoint can be referred to as a secondary readout, because this assay has produced multiple assay endpoints where this one serves a viability function. To generalize the intended target to other relatable targets, this assay endpoint is annotated to the cell cycle intended target family, where the subfamily is cytotoxicity.
Thawing Method: Place 14 mL of pre-warmed thaw medium into a 15 mL of conical tub. Remove the vial of cells to be thawed from liquid nitrogen and thaw rapidly by placing at 37C in a water bath with gentle agitation for 1-2 minutes. Decontaminate the vial by wiping with 70% ethanol before opening in a biological safety cabinet. Transfer the vial contents drop-wise into 14 mL of thaw medium in a sterile 15-mL conical tub. Centrifuge cells at 900 rpm for 4 minutes and resuspend in thaw medium. Transfer contents to the T75 tissue culture flask containing Thaw Medium and place flask in a humidified 37C/5% CO2 incubator. Switch to growth medium at first passage.Propagation Method: Aspirate medium, rinse once in DPBS, add 0.25% Trypsin/EDTA and swirl to coat the cell evenly. Add an equal volume of Growth Medium to inactivate Trypsin after 2-3 minutes incubation at 37C. Centrifuge cells at 900 rpm for 4 minutes and resuspend in growth medium. Cell should be passage or fed at least twice a week.Assay Protocol: Harvest cells from culture in growth medium and resuspend in assay medium. 2.2 Dispense 4000 cells/5 uL/well into 1536-well black/clear bottom plates using a Multidrop dispenser. After the cells were incubated at 37C for 5 hours, 23 nL of compounds dissolved in DMSO were transferred to the assay plate by a PinTool resulting in a 217-fold dilution. Incubate the plates for 16 hours at 37C, 5% CO2. Add 1 uL of 6X LiveBLAzer FRET B/G (CCF4-AM) Substrate Mixture to each well using a BioRAPTR dispenser and incubate the plates at room temperature for 2 hours. Measure fluorescence intensity at 460 and 530 nm emission and 405 nm excitation by an Envision detector. Data is expressed as the ratio of 460nm/530nm emissions. Add 4 uL of Cell-titer Glo to each well using BioRAPTR and incubate the plates at room temperature for […]. For cell viability readout that measures cytotoxicity, 4 ul/well of CellTiter-Glo reagent was added into the assay plates using a Flying Reagent Dispenser. After 30 min incubation at room temperature, the luminescence intensity in the plates was measured using a ViewLux plate reader.
For the molecule `CCCCCCCCN(C)C`, the molecule was classed as inactive. Still for that read-out and setting: the value for `c1ccc2cc3ccccc3cc2c1` was “inactive”; that for `NC(=O)NN=Cc1ccc([N+](=O)[O-])o1` was “inactive”. As to `C=CN1CCCC1=O`, the molecule was called inactive. Regarding `CCOC(N)=O`, the molecule was called inactive. Still for that read-out and setting: the value for `OC(Cn1cncn1)(Cn1cncn1)c1ccc(F)cc1F` was “inactive”; that for `CC(=O)c1ccccc1` was “inactive”; that for `CCCCCCCCCC` was “inactive”. Turning to `NNC(=O)c1ccncc1`, the call was inactive. Same read-out and setting: the value for `CCCCC(CC)C(=O)OCCOCCOCCOC(=O)C(CC)CCCC` (stereo not drawn) was “inactive”. With `CCCCCCCCCCCCCCO`, the result was inactive.

Turning to `CCc1ccc(O)c(C(C)(C)C)c1`, the AC50 is 79.1 µM (active). Regarding `c1ccc(C(O[C@@H]2CCCN(CCc3ccc4c(c3)OCO4)C2)c2ccccc2)cc1`, the outcome was inactive.

For `CCCCN1C(=O)[C@@H]([C@H](O)C2CCCCC2)NC(=O)C12CCN(Cc1ccc(Oc3ccc(C(=O)O)cc3)cc1)CC2`, the molecule was classed as inactive.

Turning to `Cn1c(=O)c2[nH]cnc2n(C)c1=O`, the molecule was called inactive. Still for that read-out and setting: under `S=P(N1CC1)(N1CC1)N1CC1` stands “inactive”; under `OC(CCl)CCl`, “inactive”; under `c1ccc2ncccc2c1`, “inactive”. Still for that read-out and setting: under `O=C(O)c1cccc(C[C@@H]2COc3ccc(OCc4nc5cc(F)ccc5s4)cc3[C@@H]2O)c1` stands “inactive”. The same measure, in the same setting: under `CC(C)c1nnc2ccc(-c3ocnc3-c3cc(F)ccc3F)cn12` stands “inactive”; under `O=S1(=O)CCCO1`, “inactive”; under `OCCOCCOCCO`, “inactive”. `CC1(C)C(=O)N(Cl)C(=O)N1Cl`: the result was inactive.

`CCCCCCCCCCCCCCCCOS(=O)(=O)O`: the AC50 is 36.5 µM (active). Consider `OCc1c[nH]c2ccccc12`, for which the molecule was classed as inactive. On the same count and under the same terms, the value for `O=C(N[C@H](CO)[C@H](O)c1ccc([N+](=O)[O-])cc1)C(Cl)Cl` was “inactive”; that for `O=C1CN(N=Cc2ccc([N+](=O)[O-])o2)C(=O)N1` was “inactive”; that for `C[C@]12C=CC(=O)C=C1CC[C@H]1[C@@H]3C[C@@H](O)[C@](O)(C(=O)CO)[C@@]3(C)C[C@H](O)[C@@]12F` was “inactive”.
